Consider 79 compounds from ChEMBL document CHEMBL4888484, “Replenishing the malaria drug discovery pipeline: Screening and hit evaluation of the MMV Hit Generation Library 1 (HGL1) against asexual blood stage Plasmodium falciparum ,using a nano luciferase reporter read-out” (2022).

Out of some 150,000 compounds screened, about 540 (0.36%) showed an effect of 50% or more. Many of the other results were omitted from the sample, so strong results are more common in it than they were.

In this test the test system is Plasmodium falciparum. The test can be described thus: Primary screen in NF54 nanoGlo assay, in single point, at 2uM, 72h; a lower Z score goes with more inhibition. The test is classed as functional, Erythrocyte. The note with it: timepoint 72 hour.
For the compound `O=C(Nc1cnc2c(c1)COCC2)c1cccc(OC(F)F)c1`, the “% Inhibition” value is recorded as -1% and the Z score was found to be 0.19.

For `COC[C@H]1CCCN1S(=O)(=O)N1CCC(c2cc[nH]n2)CC1`, the “% Inhibition” value is -7% and the Z score came to 0.81.

For `Cc1cnc(NC(=O)c2cccc3ccccc23)s1`, the “% Inhibition” value is -12% and the Z score was 2.18.

Turning to `O=C(Nc1cc(C(F)(F)F)ccc1N1CCOCC1)c1nn(-c2ccccc2)c(=O)c2ccccc12`, the “% Inhibition” value is on record as -15% and the Z score is recorded as 2.63.

`Cc1nnc(-c2ccco2)c2cn(-c3ccc(Cl)cc3)nc12`: the “% Inhibition” value turned out to be 69% and the Z score is 1.

`CCc1ccc(CN2CCC[C@H](c3ncc[nH]3)C2)nc1`: the “% Inhibition” value was 65% and the Z score was -9.74.

Turning to `O=C(CCC1CCCCC1)NC1CCN(c2cn[nH]c(=O)c2)CC1`, the “% Inhibition” value worked out at -10% and the Z score is 1.05.

For `Cc1cc(NC(=O)c2ccccn2)n(-c2nc3ccccc3o2)n1`, the “% Inhibition” value was 89% and the Z score was -10.15.

Take `Fc1cccnc1N1CCOC2(CCC2)C1`: the “% Inhibition” value was -15% and the Z score is on record as 1.72.

`COc1cccc(C(=O)N2C[C@@H]3CC[C@H]2CN(Cc2c(C)noc2C)C3)c1`: the “% Inhibition” value is reported as 4% and the Z score was -0.53.

As to `O=C(C1CCC1c1ccc(F)cc1)N1CCCC(c2nc3ccc(F)cc3o2)C1` (stereo not drawn), the “% Inhibition” value is reported as -10% and the Z score is given as 1.06.

Consider `Cc1noc2ncnc(NC[C@](C)(O)c3cccc(F)c3)c12`, for which the “% Inhibition” value was -7% and the Z score is listed as 1.41.

As for `CCc1cc(N2CCN(CCc3ccccc3)C(=O)C2)ncn1`, the “% Inhibition” value was determined as -15% and the Z score is recorded as 2.

As to `O=C(CCOc1ccc(F)c(Cl)c1)NCc1cccnc1`, the “% Inhibition” value was 15% and the Z score was determined as -2.11.

As for `COc1ccc2[nH]c3c(c2c1)CCN(C(=O)c1ccc(C)c(C)c1)[C@@H]3c1ccccc1OC`, the “% Inhibition” value is on record as 84% and the Z score is -11.27.

Turning to `CCCCN1C(=O)c2ccccc2N2C(=O)CC[C@@]12C(=O)Nc1nccs1`, the “% Inhibition” value was 25% and the Z score amounted to -2.95.

As for `CN(CC[C@H]1CCCCO1)Cc1ccc2cc(O)ccc2c1`, the “% Inhibition” value is reported as -1% and the Z score is listed as 0.18.

In the case of `COc1cccc(CNC(=O)c2cnn3c4c(cnc23)C[C@@H](C)CC4)c1`, the “% Inhibition” value is recorded as 0% and the Z score is given as 0.03.

As for `Cn1c(-c2ccc(Br)cc2)cn2cc(-c3ccc(Cl)cc3)nc12`, the “% Inhibition” value is 44% and the Z score is listed as 0.7.

Regarding `Cc1nn(-c2ccccn2)c(O)c1C(c1ccccc1)c1c(C)nn(-c2ccccn2)c1O`, the “% Inhibition” value is reported as 96% and the Z score is reported as -9.38.

Take `CC(=O)C(=CNc1ncc(C(F)(F)F)cc1Cl)C(C)=O`: the “% Inhibition” value was -6% and the Z score is listed as 1.17.

Take `COc1c2c(cc3c1[C@H](C(=O)NC(c1ccccc1)c1ccccc1)[N+](C)(C)CC3)OCO2`: the “% Inhibition” value is reported as 2% and the Z score is on record as -0.21.

On to `Cc1cncc(C(=O)NC[C@@H](CO)Cc2ccc(Cl)cc2)c1`, for which the “% Inhibition” value is -7% and the Z score is reported as 0.93.

Turning to `O=C1C[C@@H](C(=O)N2CC(Cc3ccoc3)C2)NC(=O)N1`, the “% Inhibition” value is given as -12% and the Z score turned out to be 1.39.

As for `c1csc([C@@H]2CN(c3ncnc4sccc34)CCO2)n1`, the “% Inhibition” value is given as 5% and the Z score is recorded as -0.74.

Turning to `CC1CCN(C(=O)[C@H]2CCc3ncc(-c4ccc(F)cc4)n3C2)CC1`, the “% Inhibition” value is given as -7% and the Z score is on record as 1.27.

As to `CCN(C(=O)c1ccccc1Cc1ccc(C)cc1)C1CCOCC1`, the “% Inhibition” value is listed as -13% and the Z score is listed as 1.36.

Consider `C[C@@H](C(=O)Nc1nccs1)N1CCCC1`, for which the “% Inhibition” value is listed as -4% and the Z score is recorded as 0.56.

With `Cc1nc2c(c(NC(=O)Cc3ccccc3)nn2C)c(C)c1Cl`, the “% Inhibition” value is -8% and the Z score is 0.76.

Take `CCc1cc(N2CCCO2)nc(-c2ccncc2)n1`: the “% Inhibition” value is given as 1% and the Z score is listed as -0.06.

With `Cc1ccc(Nc2nc(N)nc(CN3CCCCCCC3)n2)cc1`, the “% Inhibition” value is -5% and the Z score is on record as 0.66.

For `CC1CC(Nc2ncnc3cc(Br)ccc23)CCN1C` (stereo not drawn), the “% Inhibition” value is 97% and the Z score is listed as -8.72.

Consider `CCOC(=O)c1cc2n(n1)C[C@@](C)(C(=O)NCCC(C)C)N(c1ccc(C)c(C)c1)C2=O`, for which the “% Inhibition” value came to -6% and the Z score is 0.75.

Consider `CC(C)[C@H](NC(=O)[C@H](Cc1ccccc1)n1cnnn1)c1nc2ccccc2[nH]1`, for which the “% Inhibition” value is -15% and the Z score turned out to be 1.85.

For `CS(=O)(=O)CCc1ccc(N[C@H]2CCc3ccc(F)cc32)cc1`, the “% Inhibition” value is listed as -8% and the Z score is on record as 1.03.

Turning to `COc1ccc(-c2nn(-c3ccccc3C)cc2CN(C)Cc2nccn2C)cc1F`, the “% Inhibition” value was -8% and the Z score came to 1.05.

Consider `Cc1nnc(NCc2ccc(-c3cccc(Cl)c3Cl)o2)n1C`, for which the “% Inhibition” value turned out to be -8% and the Z score came to 0.79.

For `COc1ccc(NCC(=O)Nc2cc(C(F)(F)F)cc(NC(=O)CNc3ccc(OC)cc3)c2Cl)cc1`, the “% Inhibition” value is reported as -10% and the Z score is 1.34.

For the compound `CCn1c(N)c(-c2nc3ccccc3[nH]2)c(=O)c2ccccc21`, the “% Inhibition” value is on record as -1% and the Z score is recorded as 0.15.

For the compound `O=C(NC1CC1C1CCCCC1)N1CCS(=O)(=O)CC1` (stereo not drawn), the “% Inhibition” value was 77% and the Z score is listed as -9.17.

Regarding `Cc1cc(C)cc(-n2c(=O)c3sccc3n(CC(=O)Nc3ccc(N(C)C)cc3)c2=O)c1`, the “% Inhibition” value is recorded as 51% and the Z score is 1.43.

Consider `C[C@@H](C(=O)Nc1ncc[nH]1)c1ccc2c(c1)[nH]c1ccc(Cl)cc12`, for which the “% Inhibition” value was 69% and the Z score is given as -1.75.

In the case of `O=C(c1cccc2cc[nH]c12)N1C[C@@H]2[C@H](C1)[C@H]1CC[C@@H]2O1`, the “% Inhibition” value is 18% and the Z score is given as -1.92.

Turning to `N#Cc1c(CN2CCOCC2)cc(=O)n2c1[nH]c1ccccc12`, the “% Inhibition” value is reported as 35% and the Z score was found to be -0.01.

In the case of `O=C(O)CN1CCC[C@H](c2nc(-c3ccccc3)c[nH]2)C1`, the “% Inhibition” value is recorded as -8% and the Z score worked out at 0.94.

For `CNc1ncc(C(=O)N2CCC[C@H](C(=O)c3cc(C)c(OC)c(C)c3)C2)cn1`, the “% Inhibition” value was 4% and the Z score stood at -0.72.

Take `Cn1ccnc1CN1C[C@@H](F)C[C@H]1CNc1ncnc2c1CCCCC2`: the “% Inhibition” value is -4% and the Z score is 0.8.

`Cc1cnccc1NCCNCc1nc(C(C)C)cs1`: the “% Inhibition” value was 6% and the Z score amounted to -0.58.

For `O=C(CN(CC1CCCO1)C(=O)C1CC1(Cl)Cl)N1CCCC1` (stereo not drawn), the “% Inhibition” value is on record as -19% and the Z score is reported as 1.85.

Regarding `O=C(NC1CC1C1CCCCC1)N1CCCN(C2CCOCC2)CC1` (stereo not drawn), the “% Inhibition” value is -16% and the Z score amounted to 1.42.

Regarding `CCc1nc(C)c(C(=O)N(C)Cc2csc(-c3ccccc3)n2)s1`, the “% Inhibition” value is listed as -4% and the Z score was 0.61.

Regarding `C[C@H]1COCCN1C(=O)CCc1ccco1`, the “% Inhibition” value is given as -2% and the Z score turned out to be 0.25.

As for `O=C(Cn1nnc2ccccc21)N(Cc1cccnc1)C1(C(=O)Nc2ccc(N3CCOCC3)cc2)CCCCC1`, the “% Inhibition” value is recorded as 2% and the Z score turned out to be -0.25.

For the compound `CC(C)(C)OC(=O)N1CCN(c2nnc(NC(=O)c3c(F)cccc3F)[nH]2)CC1`, the “% Inhibition” value worked out at -14% and the Z score is recorded as 1.7.

As to `CCN1C(=O)c2ccccc2N2C(=O)CC[C@@]12C(=O)Nc1nccs1`, the “% Inhibition” value is reported as 8% and the Z score is listed as -0.95.

For `COc1c[nH]c(C(=O)NC2CCN(Cc3ccccc3)CC2)cc1=O`, the “% Inhibition” value amounted to 60% and the Z score is -7.68.

With `O=C(NCc1ccco1)Nc1nccs1`, the “% Inhibition” value came out at 1% and the Z score is given as -0.2.

As for `COc1nc(-c2cccc(C(=O)NCC3CCOCC3)c2)ncc1F`, the “% Inhibition” value is recorded as 70% and the Z score was -12.03.

Regarding `O=C(COc1ccc(Cl)cc1)N1CC(=O)N2CCc3ccccc3[C@@H]2C1`, the “% Inhibition” value is recorded as -8% and the Z score was 1.08.

For `O=C(CN1C(=O)N[C@]2(CCc3cc(Cl)ccc32)C1=O)c1ccc2c(c1)OCO2`, the “% Inhibition” value is 0% and the Z score turned out to be -0.01.

With `Cc1ccccc1CN[C@H]1CCCOCC1`, the “% Inhibition” value was -4% and the Z score worked out at 0.53.

In the case of `O=C(COC[C@H]1CCCCO1)NC(C1CC1)C1CC1`, the “% Inhibition” value was -8% and the Z score worked out at 1.05.

`CC(NCC1COC(C)(C)O1)c1cc(Cl)c(N)c(Cl)c1` (stereo not drawn): the “% Inhibition” value was 2% and the Z score was -0.28.

In the case of `O=C(N[C@H]1CCN(c2cnccn2)C[C@@H]1O)c1ccc2c(c1)OCO2`, the “% Inhibition” value is on record as 0% and the Z score was 0.01.

In the case of `Cc1ccc(C(=O)Nc2ccc(N3CCCN(C(=O)C4CCCC4)CC3)c(C(=O)N3CCCCC3)c2)cc1`, the “% Inhibition” value stood at -4% and the Z score was 0.58.

Regarding `CC1CCC(C(C)C)C(OC(=O)Cn2nnc(C(N)=O)n2)C1` (stereo not drawn), the “% Inhibition” value is given as 19% and the Z score is reported as -2.22.

For the compound `CC(C)(C)c1nc(CNc2ccc(S(=O)(=O)CCO)cc2)no1`, the “% Inhibition” value is recorded as 52% and the Z score was 1.4.

`CCc1cccc(NC(=O)N2CCN(c3nccs3)CC2)c1`: the “% Inhibition” value is -2% and the Z score is 0.21.

In the case of `O=C(c1nnn(-c2ccccc2Cl)c1-c1cccnc1)N1CCN(c2ccccc2)CC1`, the “% Inhibition” value was -8% and the Z score is listed as 0.9.

As to `O=C(c1ccccc1C(F)(F)F)N1CC2(CCOC2)C1`, the “% Inhibition” value came to 5% and the Z score is given as -0.56.

With `COc1ccc(C(=O)NCCCc2nnc3ccccn23)o1`, the “% Inhibition” value was -9% and the Z score came out at 1.7.

As to `Cc1ccccc1S(=O)(=O)N1CCN(c2c(C)n(-c3ccccc3)c(=O)n(C)c2=O)CC1`, the “% Inhibition” value is 36% and the Z score is reported as -0.1.

As for `Cc1nc(N2CCCC2)nc(C)c1NC(=O)c1cccc(F)c1`, the “% Inhibition” value is -5% and the Z score came to 0.84.

For `Cc1ccncc1C(=O)N1CCCN(Cc2ccncc2)[C@H](c2ccccc2)CC(=O)NCC1`, the “% Inhibition” value is -4% and the Z score is listed as 0.48.

In the case of `O=C1C2C3C=CC(C3=C3CCCCC3)C2C(=O)N1c1cccc(Cl)c1` (stereo not drawn), the “% Inhibition” value worked out at 51% and the Z score is reported as -1.24.

Turning to `CC(C)n1ccnc1CN1CCC[C@@](O)(CNC(=O)N2CCCCC2)CC1`, the “% Inhibition” value is -5% and the Z score is given as 0.65.

In the case of `Cc1ccc(-n2nc3c(=O)n([C@@H](C)C(=O)NCc4ccc(Cl)cc4)nc(C)c3c2C)cc1`, the “% Inhibition” value is 10% and the Z score was determined as -1.13.

As for `c1ccc(C(c2ccccc2)N2CCN(c3nn4cnnc4c4ccccc34)CC2)cc1`, the “% Inhibition” value came out at 81% and the Z score is given as -11.8.

With `O=C(c1ccccc1F)N1CCN(C(=O)c2nnn3c2CO[C@H](c2ccc(Cl)cc2)C3)CC1`, the “% Inhibition” value was -24% and the Z score is listed as 2.19.
